# How the values were obtained:
# [1] = target: Sphingosine kinase 1 (Homo sapiens) (UniProt Q9NYA1); settings: at 1 µM;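 also: mean SPHK1 inhibition value reported from the GSK PKIS kinase panel screen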
# [2] = target: T1, Sphingosine kinase 2 (Homo sapiens) (UniProt Q9NRA0); settings: at 0.1 µM
# T1 sequence (whole entry): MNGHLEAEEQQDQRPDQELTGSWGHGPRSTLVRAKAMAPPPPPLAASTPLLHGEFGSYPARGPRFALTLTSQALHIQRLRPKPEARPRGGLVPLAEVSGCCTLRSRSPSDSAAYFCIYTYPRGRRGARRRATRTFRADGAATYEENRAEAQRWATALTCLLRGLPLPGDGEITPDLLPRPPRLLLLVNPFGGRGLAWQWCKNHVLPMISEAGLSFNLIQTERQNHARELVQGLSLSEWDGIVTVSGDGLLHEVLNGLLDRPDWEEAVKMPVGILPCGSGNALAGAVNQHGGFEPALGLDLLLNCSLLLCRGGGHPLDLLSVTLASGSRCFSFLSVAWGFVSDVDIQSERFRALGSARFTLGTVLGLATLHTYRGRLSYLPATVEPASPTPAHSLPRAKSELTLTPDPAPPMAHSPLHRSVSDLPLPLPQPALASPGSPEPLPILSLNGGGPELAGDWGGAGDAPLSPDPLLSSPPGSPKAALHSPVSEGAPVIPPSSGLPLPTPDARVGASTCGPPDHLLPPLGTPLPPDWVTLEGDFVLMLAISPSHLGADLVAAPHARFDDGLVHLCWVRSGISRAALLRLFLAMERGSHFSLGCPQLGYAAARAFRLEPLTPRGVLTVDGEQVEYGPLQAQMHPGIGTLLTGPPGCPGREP
# [3] = target: T1, Sphingosine kinase 2 (Homo sapiens); settings: at 1 µM
# [4] = target: Casein kinase II subunit alpha (Homo sapiens) (UniProt P68400); settings: at 0.1 µM
# [5] = target: Casein kinase II subunit alpha (Homo sapiens) (UniProt P68400); settings: at 1 µM
# [6] = target: T2, Inhibitor of nuclear factor kappa-B kinase subunit alpha (Homo sapiens) (UniProt O15111); settings: at 0.1 µM
# T2 sequence (whole entry): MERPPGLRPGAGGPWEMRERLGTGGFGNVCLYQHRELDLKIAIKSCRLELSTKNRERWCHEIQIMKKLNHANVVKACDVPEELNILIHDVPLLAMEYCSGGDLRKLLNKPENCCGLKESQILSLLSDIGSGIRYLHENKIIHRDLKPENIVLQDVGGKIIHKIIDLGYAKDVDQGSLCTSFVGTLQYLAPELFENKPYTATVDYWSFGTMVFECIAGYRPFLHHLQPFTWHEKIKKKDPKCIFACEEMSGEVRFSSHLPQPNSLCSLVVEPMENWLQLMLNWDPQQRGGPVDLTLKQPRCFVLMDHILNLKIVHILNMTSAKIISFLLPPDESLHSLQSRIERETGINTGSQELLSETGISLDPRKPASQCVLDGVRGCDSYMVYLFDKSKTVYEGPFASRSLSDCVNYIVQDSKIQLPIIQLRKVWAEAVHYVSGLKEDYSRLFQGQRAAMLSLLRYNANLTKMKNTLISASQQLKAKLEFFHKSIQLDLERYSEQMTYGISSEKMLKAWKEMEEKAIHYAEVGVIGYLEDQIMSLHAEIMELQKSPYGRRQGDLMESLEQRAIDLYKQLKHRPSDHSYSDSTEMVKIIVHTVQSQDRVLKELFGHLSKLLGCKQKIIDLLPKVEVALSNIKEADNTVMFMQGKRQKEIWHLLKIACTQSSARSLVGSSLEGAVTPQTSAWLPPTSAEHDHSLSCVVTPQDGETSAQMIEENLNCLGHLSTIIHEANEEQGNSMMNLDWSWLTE
# [7] = target: T2, Inhibitor of nuclear factor kappa-B kinase subunit alpha (Homo sapiens); settings: at 1 µM
# [8] = target: T3, Inhibitor of nuclear factor kappa-B kinase subunit beta (Homo sapiens) (UniProt O14920); settings: at 0.1 µM
# T3 sequence (whole entry): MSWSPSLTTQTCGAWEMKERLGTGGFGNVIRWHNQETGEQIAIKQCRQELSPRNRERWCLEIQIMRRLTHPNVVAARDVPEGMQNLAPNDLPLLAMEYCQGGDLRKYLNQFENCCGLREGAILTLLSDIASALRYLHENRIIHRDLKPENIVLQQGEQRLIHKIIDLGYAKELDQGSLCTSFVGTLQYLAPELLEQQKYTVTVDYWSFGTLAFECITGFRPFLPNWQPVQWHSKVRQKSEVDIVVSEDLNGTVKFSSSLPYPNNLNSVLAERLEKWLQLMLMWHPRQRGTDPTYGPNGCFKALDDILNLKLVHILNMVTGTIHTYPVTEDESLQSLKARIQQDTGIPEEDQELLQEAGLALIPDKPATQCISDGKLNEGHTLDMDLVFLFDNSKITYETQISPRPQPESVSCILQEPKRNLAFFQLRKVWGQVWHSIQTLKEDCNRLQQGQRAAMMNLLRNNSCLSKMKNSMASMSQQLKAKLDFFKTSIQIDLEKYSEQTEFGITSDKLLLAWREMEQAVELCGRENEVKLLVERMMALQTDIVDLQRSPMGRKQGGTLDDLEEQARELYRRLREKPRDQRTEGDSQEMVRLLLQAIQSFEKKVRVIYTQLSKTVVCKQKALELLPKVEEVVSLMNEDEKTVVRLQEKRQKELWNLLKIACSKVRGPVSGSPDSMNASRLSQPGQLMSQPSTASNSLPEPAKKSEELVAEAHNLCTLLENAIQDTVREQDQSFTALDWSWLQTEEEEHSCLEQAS
# [9] = target: T3, Inhibitor of nuclear factor kappa-B kinase subunit beta (Homo sapiens); settings: at 1 µM
# [10] = target: T4, Inhibitor of nuclear factor kappa-B kinase subunit epsilon (Homo sapiens) (UniProt Q14164); settings: at 0.1 µM
# T4 sequence (whole entry): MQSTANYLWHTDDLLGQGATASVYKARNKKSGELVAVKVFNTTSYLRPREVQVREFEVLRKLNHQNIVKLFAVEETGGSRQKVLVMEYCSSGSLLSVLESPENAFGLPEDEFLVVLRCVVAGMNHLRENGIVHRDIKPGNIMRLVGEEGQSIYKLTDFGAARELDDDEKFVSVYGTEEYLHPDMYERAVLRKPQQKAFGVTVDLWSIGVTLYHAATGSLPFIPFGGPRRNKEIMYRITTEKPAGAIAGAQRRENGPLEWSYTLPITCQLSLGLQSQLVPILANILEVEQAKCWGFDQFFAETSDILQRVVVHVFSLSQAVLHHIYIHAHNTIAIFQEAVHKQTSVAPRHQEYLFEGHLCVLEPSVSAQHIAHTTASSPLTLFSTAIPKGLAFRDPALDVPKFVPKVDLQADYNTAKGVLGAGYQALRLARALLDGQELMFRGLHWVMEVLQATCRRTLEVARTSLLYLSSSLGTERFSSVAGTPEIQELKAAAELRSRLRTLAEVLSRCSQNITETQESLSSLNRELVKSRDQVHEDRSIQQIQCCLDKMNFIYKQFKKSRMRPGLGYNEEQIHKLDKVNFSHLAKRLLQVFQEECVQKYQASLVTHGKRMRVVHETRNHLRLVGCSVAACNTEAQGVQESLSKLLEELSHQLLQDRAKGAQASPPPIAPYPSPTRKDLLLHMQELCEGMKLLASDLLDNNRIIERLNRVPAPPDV
# [11] = target: T4, Inhibitor of nuclear factor kappa-B kinase subunit epsilon (Homo sapiens); settings: at 1 µM
# [12] = target: T5, Serine/threonine-protein kinase Nek1 (Homo sapiens) (UniProt Q96PY6); settings: at 0.1 µM
# T5 sequence (whole entry): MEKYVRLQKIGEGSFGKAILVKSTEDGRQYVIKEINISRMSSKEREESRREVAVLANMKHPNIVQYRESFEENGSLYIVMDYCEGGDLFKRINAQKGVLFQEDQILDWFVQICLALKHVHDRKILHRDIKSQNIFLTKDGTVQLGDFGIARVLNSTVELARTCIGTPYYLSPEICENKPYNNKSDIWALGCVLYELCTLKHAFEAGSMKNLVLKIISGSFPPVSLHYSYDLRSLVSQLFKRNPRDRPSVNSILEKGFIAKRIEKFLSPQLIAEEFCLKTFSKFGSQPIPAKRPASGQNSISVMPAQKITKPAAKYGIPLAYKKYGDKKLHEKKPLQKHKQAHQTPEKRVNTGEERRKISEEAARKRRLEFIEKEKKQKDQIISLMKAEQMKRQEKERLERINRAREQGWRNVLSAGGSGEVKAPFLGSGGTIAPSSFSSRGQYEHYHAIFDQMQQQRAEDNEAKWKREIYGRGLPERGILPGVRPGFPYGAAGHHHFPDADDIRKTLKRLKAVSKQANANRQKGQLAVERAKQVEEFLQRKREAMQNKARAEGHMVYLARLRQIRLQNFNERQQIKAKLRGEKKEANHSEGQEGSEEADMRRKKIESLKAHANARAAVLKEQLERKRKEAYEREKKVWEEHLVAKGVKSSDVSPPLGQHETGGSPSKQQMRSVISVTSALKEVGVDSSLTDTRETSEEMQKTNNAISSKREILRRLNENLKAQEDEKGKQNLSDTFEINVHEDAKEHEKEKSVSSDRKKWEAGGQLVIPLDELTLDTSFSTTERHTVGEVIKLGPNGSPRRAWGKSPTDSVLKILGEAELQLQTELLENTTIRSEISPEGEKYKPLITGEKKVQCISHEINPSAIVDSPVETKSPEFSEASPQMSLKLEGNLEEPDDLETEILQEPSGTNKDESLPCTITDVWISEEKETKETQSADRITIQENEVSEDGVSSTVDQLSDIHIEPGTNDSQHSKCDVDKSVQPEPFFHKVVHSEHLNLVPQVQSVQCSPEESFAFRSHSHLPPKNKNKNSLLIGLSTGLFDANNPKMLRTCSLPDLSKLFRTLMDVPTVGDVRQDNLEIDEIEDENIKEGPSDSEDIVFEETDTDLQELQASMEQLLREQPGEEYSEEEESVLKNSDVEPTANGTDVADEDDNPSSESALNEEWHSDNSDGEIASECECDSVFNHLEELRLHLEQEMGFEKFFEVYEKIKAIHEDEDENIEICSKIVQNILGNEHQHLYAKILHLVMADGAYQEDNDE
# [13] = target: T5, Serine/threonine-protein kinase Nek1 (Homo sapiens); settings: at 1 µM
# [14] = target: T6, Serine/threonine-protein kinase Nek2 (Homo sapiens) (UniProt P51955); settings: at 0.1 µM
# T6 sequence (whole entry): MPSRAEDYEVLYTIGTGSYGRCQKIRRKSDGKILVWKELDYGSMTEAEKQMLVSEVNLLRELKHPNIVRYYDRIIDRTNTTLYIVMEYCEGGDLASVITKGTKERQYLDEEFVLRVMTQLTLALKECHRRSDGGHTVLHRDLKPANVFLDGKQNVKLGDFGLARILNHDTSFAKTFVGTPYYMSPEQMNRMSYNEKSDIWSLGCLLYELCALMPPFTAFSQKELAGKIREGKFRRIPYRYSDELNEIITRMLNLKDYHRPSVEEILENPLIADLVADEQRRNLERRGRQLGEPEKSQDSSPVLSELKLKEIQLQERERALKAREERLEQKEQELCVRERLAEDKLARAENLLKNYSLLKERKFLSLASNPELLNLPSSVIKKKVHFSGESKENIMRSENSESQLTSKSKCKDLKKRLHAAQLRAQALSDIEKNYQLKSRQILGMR
# [15] = target: T6, Serine/threonine-protein kinase Nek2 (Homo sapiens); settings: at 1 µM
# [16] = target: Serine/threonine-protein kinase Nek6 (Homo sapiens) (UniProt Q9HC98); settings: at 0.1 µM
# [17] = target: Serine/threonine-protein kinase Nek6 (Homo sapiens) (UniProt Q9HC98); settings: at 1 µM
# [18] = target: Serine/threonine-protein kinase Nek7 (Homo sapiens) (UniProt Q8TDX7); settings: at 0.1 µM
# [19] = target: Serine/threonine-protein kinase Nek7 (Homo sapiens) (UniProt Q8TDX7); settings: at 1 µM
# [20] = target: T7, Serine/threonine-protein kinase Nek9 (Homo sapiens) (UniProt Q8TD19); settings: at 0.1 µM;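 also: reported value is the mean percent inhibition of NEK9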
# T7 sequence (whole entry): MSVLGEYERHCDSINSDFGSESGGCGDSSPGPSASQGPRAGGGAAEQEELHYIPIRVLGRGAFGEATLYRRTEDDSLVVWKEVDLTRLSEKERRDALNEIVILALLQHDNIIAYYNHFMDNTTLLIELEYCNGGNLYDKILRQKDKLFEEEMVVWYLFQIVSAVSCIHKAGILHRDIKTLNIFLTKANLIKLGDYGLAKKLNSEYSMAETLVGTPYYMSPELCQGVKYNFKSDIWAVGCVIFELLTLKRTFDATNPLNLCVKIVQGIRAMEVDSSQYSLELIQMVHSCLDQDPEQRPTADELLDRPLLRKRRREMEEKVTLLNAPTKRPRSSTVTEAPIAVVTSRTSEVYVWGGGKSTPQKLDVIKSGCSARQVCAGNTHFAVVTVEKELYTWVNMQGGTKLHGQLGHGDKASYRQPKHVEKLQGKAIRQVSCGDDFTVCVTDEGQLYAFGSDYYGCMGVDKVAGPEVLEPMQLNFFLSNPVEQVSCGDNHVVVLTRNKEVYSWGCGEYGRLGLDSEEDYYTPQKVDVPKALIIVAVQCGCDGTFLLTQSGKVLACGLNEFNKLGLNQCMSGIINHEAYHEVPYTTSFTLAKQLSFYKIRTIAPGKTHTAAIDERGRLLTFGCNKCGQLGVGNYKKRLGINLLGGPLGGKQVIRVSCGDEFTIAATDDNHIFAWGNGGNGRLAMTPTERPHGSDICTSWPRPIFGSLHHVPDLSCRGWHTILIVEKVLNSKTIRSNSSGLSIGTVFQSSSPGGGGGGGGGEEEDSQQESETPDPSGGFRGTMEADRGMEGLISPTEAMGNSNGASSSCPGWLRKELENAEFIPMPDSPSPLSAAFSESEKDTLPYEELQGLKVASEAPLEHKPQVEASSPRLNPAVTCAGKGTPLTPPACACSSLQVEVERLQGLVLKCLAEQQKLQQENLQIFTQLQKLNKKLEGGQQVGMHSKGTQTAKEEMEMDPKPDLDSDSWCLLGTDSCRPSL
# Serine/threonine-protein kinase Nek6 (Homo sapiens), sequence (Q9HC98 whole entry): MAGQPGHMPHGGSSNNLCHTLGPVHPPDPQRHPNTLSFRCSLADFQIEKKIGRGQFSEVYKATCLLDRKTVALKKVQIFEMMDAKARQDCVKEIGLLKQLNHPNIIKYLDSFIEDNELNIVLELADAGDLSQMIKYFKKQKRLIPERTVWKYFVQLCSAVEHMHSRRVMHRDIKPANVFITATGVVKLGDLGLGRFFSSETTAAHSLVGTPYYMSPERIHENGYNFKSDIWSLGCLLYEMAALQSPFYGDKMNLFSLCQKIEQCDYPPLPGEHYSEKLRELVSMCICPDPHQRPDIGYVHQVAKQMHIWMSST
# Serine/threonine-protein kinase Nek7 (Homo sapiens), sequence (Q8TDX7 whole entry, looked up): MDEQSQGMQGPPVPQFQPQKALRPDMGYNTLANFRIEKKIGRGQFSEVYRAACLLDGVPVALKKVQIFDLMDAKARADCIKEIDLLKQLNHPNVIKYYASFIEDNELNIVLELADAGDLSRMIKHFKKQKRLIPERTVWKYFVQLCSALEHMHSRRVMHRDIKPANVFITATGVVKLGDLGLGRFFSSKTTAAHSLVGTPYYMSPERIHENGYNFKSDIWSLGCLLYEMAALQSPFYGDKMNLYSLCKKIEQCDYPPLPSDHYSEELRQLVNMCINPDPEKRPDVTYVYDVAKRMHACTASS
# Casein kinase II subunit alpha (Homo sapiens), sequence (P68400 whole entry, looked up): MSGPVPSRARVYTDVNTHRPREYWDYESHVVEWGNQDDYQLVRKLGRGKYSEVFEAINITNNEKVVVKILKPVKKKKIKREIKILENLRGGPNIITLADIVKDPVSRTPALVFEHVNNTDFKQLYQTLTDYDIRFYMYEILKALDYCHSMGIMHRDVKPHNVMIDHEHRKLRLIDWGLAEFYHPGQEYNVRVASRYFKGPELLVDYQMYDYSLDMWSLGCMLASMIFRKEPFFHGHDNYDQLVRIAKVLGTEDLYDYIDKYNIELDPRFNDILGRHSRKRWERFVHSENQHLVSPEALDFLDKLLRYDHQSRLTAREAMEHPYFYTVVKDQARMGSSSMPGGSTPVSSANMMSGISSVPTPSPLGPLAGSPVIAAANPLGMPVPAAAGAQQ
# Sphingosine kinase 1 (Homo sapiens), sequence (Q9NYA1 whole entry): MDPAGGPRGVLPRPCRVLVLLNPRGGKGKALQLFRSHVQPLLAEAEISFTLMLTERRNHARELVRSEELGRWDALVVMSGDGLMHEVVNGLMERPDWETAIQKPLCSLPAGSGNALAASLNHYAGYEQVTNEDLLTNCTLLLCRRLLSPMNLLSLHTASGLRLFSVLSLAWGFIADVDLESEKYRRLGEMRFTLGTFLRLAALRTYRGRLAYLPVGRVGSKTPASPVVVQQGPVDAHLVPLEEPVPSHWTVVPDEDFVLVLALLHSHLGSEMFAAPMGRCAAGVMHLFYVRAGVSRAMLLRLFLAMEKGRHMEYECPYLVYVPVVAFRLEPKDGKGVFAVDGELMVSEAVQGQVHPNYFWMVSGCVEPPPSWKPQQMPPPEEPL
structure (smiles),measurement,setting,value
CCCN1CCC=C(c2ccc(Nc3nc(Nc4ccccc4C(N)=O)c4cc[nH]c4n3)c(C)c2)C1,inhibition,[1],1.28%
same,inhibition,[2],-1.02%
same,inhibition,[3],0.04%
same,inhibition,[4],33.7%
same,inhibition,[5],72%
same,inhibition,[6],13.6%
same,inhibition,[7],16%
same,inhibition,[8],5.1%
same,inhibition,[9],8.74%
same,inhibition,[10],9.65%
same,inhibition,[11],10.3%
same,inhibition,[12],3.93%
same,inhibition,[13],8.78%
same,inhibition,[14],6.91%
same,inhibition,[15],7.52%
same,inhibition,[16],0.8%
same,inhibition,[17],5.18%
same,inhibition,[18],4.64%
same,inhibition,[19],14%
same,inhibition,[20],7.78%

# Reference: ChEMBL document CHEMBL1961873, “Compounds: GSK PKIS; Assays: Nanosyn kinase panel” (2012)
